Test [1] has as its system Wnt5a (protein binding on small-molecule microarray). Kind of test: small molecules binding Wnt5a protein – biophysical, small-molecule microarray, 635/667 nm fluorescence, primary screen (AID 1142).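 Note: fluorescence read at 667 nm with signal to noise per printed feature.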 To be noted: 635 nm fluorescence, higher = more signal.
Test [2] can be described thus: ATP-based viability of Huh7 replicon cells – cell-based, CellTiter-Glo luminescence, basal, 48 h, cytotoxicity control for HCV replication inhibitor project, primary screen (AID 1143).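 Note: Huh7 hepatoma cells carrying a hepatitis C replication reporter with no stimulus; test concentration not given here.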 To be noted: higher = more signal, called active from +8 up or from −8 down. In general terms: A replicon is a self-replicating genome or part of one, used to study replication in cells.

A short description of test [3]: basal CRE-LacZ reporter activity in PC12 – cell-based, unstimulated, primary screen (AID 1145). To be noted: no forskolin, luminescence, 4.5 h, higher = more signal, called active from +8 up or from −8 down.
Test [4] in a line: forskolin-driven CRE-LacZ activity in PC12 – cell-based, CRE-LacZ reporter, forskolin-stimulated, primary screen (AID 1146).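 Note: PC12 cells with 6xCRE LacZ reporter stimulated by forskolin 10 µM; beta-galactosidase reporter signal reflecting CREB driven transcription.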 To be noted: luminescence, 4.5 h, higher = more signal, called active from +8 up or from −8 down.
Test [5] deals with Streptavidin (Streptomyces avidinii) (UniProt P22629). Kind of test: compounds binding control protein streptavidin – biophysical, small-molecule microarray, 635/667 nm fluorescence, artefact control for SMM compound annotation, primary screen (AID 1147).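 Note: signal reflects streptavidin binding to arrayed compounds as a control protein.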 Conditions: higher = more signal.
Test [6] can be described thus: probe aInhba binding on compound microarray – biochemical, small-molecule microarray, 635/667 nm fluorescence, primary screen (AID 1148).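 Note: score merges 667nm spot fluorescence with signal-to-noise for antibody binding to printed compounds.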 To be noted: higher = more signal.
For test [7], the target named is Torsin-1A (Homo sapiens) (UniProt O14656). Kind of test: TOR1A wild-type binding on microarray – cell lysate, small-molecule microarray, lysate, 635/667 nm, primary screen (AID 1149). To be noted: COS7 hTOR1A-WT lysate, 635 nm fluorescence, higher = more signal.
Test [8] shares this target. In words: torsin A mutant lysate binding on microarrays – cell lysate, small-molecule microarray, COS7 lysate, 635/667 nm fluorescence, primary screen (AID 1150).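 Note: score pools 667 nm emission and signal to noise measuring lysate protein binding.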 Conditions: COS7 hTOR1A mutant lysate, 635 nm fluorescence, higher = more signal.
The subject of test [9] is Sonic hedgehog protein (Shh). In words: Sonic hedgehog microarray binding compounds – biochemical, small-molecule microarray, 635/667 nm fluorescence, primary screen (AID 1151).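 Note: Shh protein binding to compounds spotted on small-molecule microarray slides; score combines spot fluorescence intensity with signal-to-noise across triplicate slides.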 To be noted: 635 nm fluorescence, higher = more signal.
A short description of test [10]: optical density shifts of acrAB sulA E. coli – strain DRC41, OD650, 48 h, E. coli filamentation inducer project, primary screen (AID 1152).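 Note: E. coli MC1000 strain DRC41 lacking acrAB efflux pump and sulA.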 Conditions: higher = more signal, called active from +8 up or from −8 down.
The nature of test [11]: probe aLefty1 binding on compound microarray – biochemical, small-molecule microarray, 635/667 nm fluorescence, primary screen (AID 1153).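 Note: score merges spot fluorescence with signal-to-noise ratio from the scanned slide images.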 To be noted: higher = more signal.
Test [12] is described as follows: plasmodial surface anion channel blockers, osmotic lysis – cell-based, P. falciparum Indochina, OD700, 1 h, primary screen (AID 1154). To be noted: P. falciparum Indochina infected RBC osmotic lysis, higher = more signal, called active from +8 up or from −8 down.
A short description of test [13]: plasmodial surface anion channel blockers, osmotic lysis – cell-based, P. falciparum Indochina, OD700, 2 h, primary screen (AID 1155).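 Note: lysis reports solute entry through the parasite surface anion channel PSAC.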 To be noted: P. falciparum Indochina infected erythrocytes, higher = more signal, called active from +8 up or from −8 down.
Test [14] can be described thus: changes in parasitized red cell lysis, either direction – P. falciparum Indochina, OD700, 3 h, PSAC antagonist project, primary screen (AID 1156). Conditions: P. falciparum-infected erythrocytes, osmotic lysis, higher = more signal, called active from +8 up or from −8 down.
Test [15] can be described thus: plasmodial surface anion channel blockers, osmotic lysis – cell-based, P. falciparum Indochina, OD700, 18 h, primary screen (AID 1157). To be noted: P. falciparum Indochina infected erythrocytes, osmotic lysis OD700, 18 h; higher = more signal, called active from +8 up or from −8 down.
Test [16] is described as follows: S6 kinase pathway phospho-S6 level changes – cell-based, A549, cytoblot, luminescence, serum-stimulated, primary screen (AID 1158).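 Note: serum-stimulated A549 lung adenocarcinoma cells; signal is phosphorylated S6 detected by cytoblot immunostaining with HRP secondary.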 To be noted: 5 h, higher = more signal.
In test [17] the target is NADPH oxidase 2 (Homo sapiens) (UniProt P04839). Kind of test: compounds shifting NOX2 Amplex Red fluorescence – cell-based, HEK293-NOX2, PMA-stimulated, NOX inhibitor project, primary screen (AID 1159). Note: test concentration not given here. Conditions: 45 min, higher = more signal, called active from +8 up or from −8 down.
In test [18] the target is NADPH oxidase 4 (Homo sapiens) (UniProt Q9NPH5). In words: compounds shifting NOX4 Amplex Red fluorescence – cell-based, HEK293-NOX4, tetracycline-induced, NOX inhibitor project, primary screen (AID 1160). Conditions: HEK293-NOX4, Amplex Red H2O2 fluorescence, 45 min; higher = more signal, called active from +8 up or from −8 down.
Test [19] has as its target NADPH oxidase 5 (Homo sapiens) (UniProt Q96PH1). In words: compounds shifting NOX5 Amplex Red fluorescence – cell-based, HEK293-NOX5, NOX inhibitor project, primary screen (AID 1161). Conditions: HEK293-NOX5, ionomycin, 45 min, higher = more signal.
The nature of test [20]: compound effects on lung adenocarcinoma cell viability – A549, calcein-AM fluorescence, 48 h, basal, profiling panel (AID 1162). Note: test concentration not given here. Conditions: higher = more signal.

Calls of active or inactive are those of the source.

NADPH oxidase 4 (Homo sapiens), sequence (Q9NPH5 whole entry, looked up): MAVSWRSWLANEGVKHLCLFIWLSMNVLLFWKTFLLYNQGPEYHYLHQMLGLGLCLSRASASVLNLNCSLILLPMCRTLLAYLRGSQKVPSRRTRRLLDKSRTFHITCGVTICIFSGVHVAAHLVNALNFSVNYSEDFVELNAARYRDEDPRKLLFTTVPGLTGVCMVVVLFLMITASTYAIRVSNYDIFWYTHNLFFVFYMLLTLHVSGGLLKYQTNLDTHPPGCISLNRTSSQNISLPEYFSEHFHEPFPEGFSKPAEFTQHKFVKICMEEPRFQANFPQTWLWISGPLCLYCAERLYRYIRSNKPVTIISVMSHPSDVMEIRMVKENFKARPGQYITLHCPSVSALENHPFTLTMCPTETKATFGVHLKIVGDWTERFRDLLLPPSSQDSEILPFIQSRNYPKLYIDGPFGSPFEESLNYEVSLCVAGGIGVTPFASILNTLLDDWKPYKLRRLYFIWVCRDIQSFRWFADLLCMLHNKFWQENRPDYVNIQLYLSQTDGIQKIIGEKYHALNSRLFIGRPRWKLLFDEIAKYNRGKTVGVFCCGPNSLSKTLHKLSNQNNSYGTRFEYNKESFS
Streptavidin (Streptomyces avidinii), sequence (P22629 whole entry, looked up): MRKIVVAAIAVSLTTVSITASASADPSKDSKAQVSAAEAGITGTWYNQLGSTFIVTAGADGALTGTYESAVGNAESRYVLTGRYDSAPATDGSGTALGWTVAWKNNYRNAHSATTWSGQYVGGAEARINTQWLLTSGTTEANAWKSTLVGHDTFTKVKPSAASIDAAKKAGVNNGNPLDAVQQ
NADPH oxidase 2 (Homo sapiens), sequence (P04839 whole entry, looked up): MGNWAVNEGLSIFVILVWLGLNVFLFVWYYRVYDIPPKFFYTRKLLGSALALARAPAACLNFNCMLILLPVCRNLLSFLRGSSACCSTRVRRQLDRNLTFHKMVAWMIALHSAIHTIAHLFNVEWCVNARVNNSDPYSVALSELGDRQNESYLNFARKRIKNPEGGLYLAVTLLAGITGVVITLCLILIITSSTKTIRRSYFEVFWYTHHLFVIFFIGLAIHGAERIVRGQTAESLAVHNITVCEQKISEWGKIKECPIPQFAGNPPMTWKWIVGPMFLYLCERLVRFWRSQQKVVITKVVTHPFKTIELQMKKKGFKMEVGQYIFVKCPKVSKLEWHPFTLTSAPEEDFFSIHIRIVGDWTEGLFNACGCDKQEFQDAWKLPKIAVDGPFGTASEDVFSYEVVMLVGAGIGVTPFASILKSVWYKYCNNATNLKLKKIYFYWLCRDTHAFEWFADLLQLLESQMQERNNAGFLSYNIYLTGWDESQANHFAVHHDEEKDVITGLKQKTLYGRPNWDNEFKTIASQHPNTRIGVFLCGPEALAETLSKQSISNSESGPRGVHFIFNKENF
Torsin-1A (Homo sapiens), sequence (O14656 whole entry, looked up): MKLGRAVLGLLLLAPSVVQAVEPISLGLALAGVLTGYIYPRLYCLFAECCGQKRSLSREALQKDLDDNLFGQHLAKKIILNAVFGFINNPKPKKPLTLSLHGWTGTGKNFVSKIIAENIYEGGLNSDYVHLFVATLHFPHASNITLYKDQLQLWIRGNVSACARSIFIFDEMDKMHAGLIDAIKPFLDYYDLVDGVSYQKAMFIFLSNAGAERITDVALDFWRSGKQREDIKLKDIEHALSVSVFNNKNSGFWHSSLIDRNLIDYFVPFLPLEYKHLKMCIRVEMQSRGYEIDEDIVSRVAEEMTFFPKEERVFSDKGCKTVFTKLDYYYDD
NADPH oxidase 5 (Homo sapiens), sequence (Q96PH1 whole entry, looked up): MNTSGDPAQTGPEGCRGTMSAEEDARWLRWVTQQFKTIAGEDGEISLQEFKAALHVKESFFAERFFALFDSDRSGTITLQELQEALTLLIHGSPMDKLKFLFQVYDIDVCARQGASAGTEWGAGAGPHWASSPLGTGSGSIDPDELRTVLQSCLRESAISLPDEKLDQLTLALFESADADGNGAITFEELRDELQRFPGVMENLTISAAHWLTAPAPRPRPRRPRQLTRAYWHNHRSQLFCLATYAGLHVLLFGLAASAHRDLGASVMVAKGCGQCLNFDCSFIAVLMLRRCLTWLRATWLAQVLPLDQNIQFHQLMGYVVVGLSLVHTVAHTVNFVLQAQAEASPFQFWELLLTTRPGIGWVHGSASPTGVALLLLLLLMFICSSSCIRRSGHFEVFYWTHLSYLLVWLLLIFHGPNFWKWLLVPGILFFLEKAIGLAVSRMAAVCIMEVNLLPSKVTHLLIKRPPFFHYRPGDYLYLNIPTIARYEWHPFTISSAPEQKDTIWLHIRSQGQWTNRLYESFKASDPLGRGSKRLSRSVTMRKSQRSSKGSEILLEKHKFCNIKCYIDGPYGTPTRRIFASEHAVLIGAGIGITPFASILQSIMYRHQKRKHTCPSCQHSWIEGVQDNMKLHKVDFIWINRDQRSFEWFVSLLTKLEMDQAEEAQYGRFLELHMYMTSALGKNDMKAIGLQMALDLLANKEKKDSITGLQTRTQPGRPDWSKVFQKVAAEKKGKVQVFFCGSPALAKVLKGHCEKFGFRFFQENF

As for `CC(C)(C)OC(=O)CC[C@@]12N=C(c3ccc(OCCCO)cc3)O[C@@H]1c1ccccc1N(Cc1ccccc1)C2=O`, the composite z-score in [1] was 0.215; in [5], -0.0873; in test [6], 0.222; with Torsin-1A (Homo sapiens) [7], 0.488; with Torsin-1A (Homo sapiens) [8] it was 0.516; in test [9] it was 0.657. This compound yielded a composite z-score in [11] of 0.659. For the same compound, the z-score is -4.37 (inactive) in [2]; 1.6 (inactive) in test [3]; -1.25 (inactive) in test [4]; 0.94 (inactive) in test [10]; 28.5 (active) in [12]; 29 (active) in test [13]. Also, the z-score in [14] is 3.86 (inactive); in [15], 2.24 (inactive); in [16] it was 0.497; in test [17], 1.56 (inactive); in test [18], -0.266 (inactive); in [19] it was -1.38. Further, the z-score in [20] was -0.236.

In the case of `CCCCCN1CC=CC23O[C@@H]4/C=C\CCC(C)OC(=O)C4[C@H]2C(=O)N(CCCO)[C@@H]3C1=O` (stereo not given in full), the composite z-score in [1] is 0.0429; in [5], -0.67; in test [6], -0.245; with Torsin-1A (Homo sapiens) [7] it was 0.26; with Torsin-1A (Homo sapiens) [8] it was -0.147; in test [9], -0.0977. The composite z-score in test [11] is -0.229. The z-score in test [2] was -1.37 (inactive); in test [3], 0.487 (inactive); in test [4], 0.213 (inactive); in [10], 1.5 (inactive); in [12], -0.404 (inactive); in test [13] it was -0.0816 (inactive). In addition, the z-score was 0.787 (inactive) in test [14]; 0.281 (inactive) in [15]; 0.0147 in test [16]; 1.86 (inactive) in [17]; 0.381 (inactive) in test [18]; 2.57 in test [19]. Further, the z-score in [20] is -0.367.

With `CCCC[C@@H](O)C1=C(C)C[C@H]2C(=O)N(C)C(=O)[C@H]2[C@H]1CO`, the composite z-score is -0.0163 in test [1]; -0.242 in test [5]; -0.0736 in test [6]; 0.0651 with Torsin-1A (Homo sapiens) [7]; -0.0216 with Torsin-1A (Homo sapiens) [8]; 1.18 in test [9]. This compound also returned a composite z-score in [11] of -0.239. In addition, the z-score in test [2] is -1.36 (inactive); in test [3] it was 0.0423 (inactive); in [4], -2.14 (inactive); in test [10] it was 3.62 (inactive); in [12] it was 3.54 (inactive); in test [13], -0.526 (inactive). The z-score is -0.224 (inactive) in [14]; -1.56 (inactive) in [15]; 0.8 in test [16]; -1.32 (inactive) in test [17]; 0.914 (inactive) in test [18]; 0.794 in test [19]. In test [20], the z-score was 2.36.

Regarding `CCCNC(=O)[C@@H]1c2ccccc2C(=O)N(Cc2cc(C(F)(F)F)cc(C(F)(F)F)c2)[C@H]1c1ccc(CO)cc1`, the composite z-score in test [1] was 0.311; in test [5], -0.555; in [6], -0.157; with Torsin-1A (Homo sapiens) [7], -0.0027; with Torsin-1A (Homo sapiens) [8], 0.19; in test [9] it was 1. In test [11], the composite z-score was 0.233. Besides, the z-score was -2.67 (inactive) in test [2]; 0.649 (inactive) in test [3]; -1.13 (inactive) in [4]; 1.63 (inactive) in [10]; 3.17 (inactive) in [12]; 1.07 (inactive) in test [13]. In addition, the z-score in test [14] is -0.631 (inactive); in [15], 0.77 (inactive); in [16] it was 0.488; in test [17], 0.602 (inactive); in test [18] it was -0.772 (inactive); in test [19], 0.69. Besides, the z-score in test [20] was 1.16.

In the case of `COc1ccc(C(=O)Nc2cccc(CN3C(=O)[C@@]4(O[C@@H](CCO)[C@H]([Si](C)(C)c5ccc(OC)cc5)[C@H]4C)c4ccccc43)c2)cc1`, the composite z-score in test [1] was 0.143; in test [5], 0.182; in [6], -0.0523; in the test with Torsin-1A (Homo sapiens) [7], 0.317; in the test with Torsin-1A (Homo sapiens) [8], 0.478; in [9], 0.626. For the same compound, the composite z-score in test [11] is -0.0082. Moreover, the z-score is -8.03 (active) in [2]; 4.03 (inactive) in [3]; -2.29 (inactive) in test [4]; 0.677 (inactive) in test [10]; 9.1 (active) in test [12]; 1.27 (inactive) in [13]. For the same compound, the z-score was -0.984 (inactive) in [14]; -0.11 (inactive) in [15]; 0.487 in [16]; -6.67 (inactive) in [17]; -2.83 (inactive) in [18]; -2.96 in [19]. For the same compound, the z-score in test [20] is -3.95.

The values are drawn from PubChem BioAssay.
